# This is part of a sample that, as a whole, favours compounds with a hit. Of some 79,000 tested, about 15% had one in any assay. Values without a mark were called inactive. Active and inactive are the calls of the source. Rule as the data show it: active = growth inhibition above about 70%; inactive = the rest.
# How the values were obtained:
# [1] = NCI Yeast Anticancer Drug Screen. Data for the rad50 strain (AID 155);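 also: 0% = growth of vehicle-only cultures of the same strain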; conditions: S. cerevisiae rad50 strain growth inhibition; at 50.0 µM; stronger effect = higher value
# Summary of the method: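 Relative growth inhibition (compound vs vehicle) was measured in yeast with a defined repair-gene alteration.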
# [2] = NCI Yeast Anticancer Drug Screen. Data for the mec2-1 strain (AID 157); conditions: S. cerevisiae mec2-1 strain, at 50.0 µM, stronger effect = higher value
# Summary of the method: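 Using mec2-1 yeast: add compound, measure growth, express inhibition versus vehicle-treated cultures.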
# [3] = NCI Yeast Anticancer Drug Screen. Data for the sgs1 mgt1 strain (AID 161);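 also: 0% = growth of cultures given vehicle only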; conditions: S. cerevisiae sgs1 mgt1 strain, at 50.0 µM, stronger effect = higher value
# Summary of the method: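 Growth of a repair-deficient yeast mutant was monitored after compound treatment and expressed as inhibition relative to vehicle-treated cultures.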
# [4] = NCI Yeast Anticancer Drug Screen. Data for the cln2 rad14 strain (AID 165);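 also: 0% = growth equal to vehicle treated cultures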; conditions: S. cerevisiae cln2 rad14 strain, at 50.0 µM, stronger effect = higher value
# Summary of the method: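 Yeast strain cln2 rad14, bearing defects in cell cycle control and DNA repair, serves as the test system; values reflect growth inhibition compared with vehicle.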
# [5] = NCI Yeast Anticancer Drug Screen. Data for the bub3 strain (AID 167); conditions: S. cerevisiae bub3 mutant strain, at 50.0 µM, stronger effect = higher value
# Summary of the method: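 Screening used yeast with an engineered genetic alteration affecting cell cycle control. Compound-exposed cultures were compared with vehicle cultures, and reduced growth was taken as inhibition.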
# [6] = NCI Yeast Anticancer Drug Screen. Data for the mlh1 rad18 strain (AID 175); conditions: S. cerevisiae mlh1 rad18 strain growth inhibition; at 50.0 µM; stronger effect = higher value
# Summary of the method: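 Steps: expose repair-defective yeast to compound; measure growth; express inhibition against vehicle-treated controls.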
SMILES,growth inhibition [1],growth inhibition [2],growth inhibition [3],growth inhibition [4],growth inhibition [5],growth inhibition [6]
CCCCC/C(C)=C(\C#N)C(=O)OC,-5.4%,-29.1%,-19.2%,-15.3%,-34%,-27.4%
O=c1c2ccccc2nc(-c2ccccc2Cl)n1/N=C/c1ccc(Cl)cc1Cl,-1.1%,5.3%,2.1%,-3.75%,-3.5%,6.1%
CCOC(=O)C(C#N)C1(C(C#N)C(=O)OCC)C(=O)Nc2ccccc21 (configuration not stated),1.8%,14.6%,19.8%,21.8%,24.7%,32.3%
N#Cc1ccc([N+](=O)[O-])n1CCO,9.7%,8.7%,35%,-0.05%,15.6%,19.3%
CC(=O)c1cc2c(cc1C)C(C)=C(C)C2(C)C,-3.1%,-2.35%,1.55%,-13.4%,0.65%,-2.9%
[NH-]C(CC(N)=O)C(=O)O.[NH-]C(CC(N)=O)C(=O)O.[Zn+2] (configuration not stated),-3.15%,-2.05%,-3.9%,-18.1%,-2.75%,5.25%
CC1=NOC2(C1)/C(=N/O)CCC/C2=N\O (configuration not stated),-3.65%,-25.1%,-1.5%,20.9%,-11.6%,0.45%
O=C(O)C(CCC1CCC=CCC1)C(=O)O,-13.8%,-6.7%,-9.25%,-2.45%,5.6%,-7.05%
O=C(O)C(=O)O.[Co+3].[NH-]C(Cc1ccccc1)C(=O)[O-].[NH-]CCN(CC[NH-])CC[NH-] (configuration not stated),28.2%,15.8%,8.8%,22.6%,2.7%,25.6%
CCOC(=O)CCCN,-8.45%,-3%,-6.95%,56.7%,-39.8%,-16.1%
Nc1cc(N)[nH]c(=S)n1,16.8%,10.2%,13.9%,-10.9%,-3.95%,-2.35%
CCCCn1c2c(c3ccccc3c1=O)C(=O)c1ccccc1-2,12.1%,-15.7%,-4.8%,2.1%,-18%,-53%
COC1/C=C/OC2(C)Oc3c(C)c(O)c4c(O)c(c5c(nc(-c6ccco6)n5-c5ccccc5)c4c3C2=O)NC(=O)/C(C)=C\C=C\C(C)C(O)C(C)C(O)C(C)C(OC(C)=O)C1C (configuration not stated),-6.2%,-13.8%,-19.8%,14.2%,-18.8%,-22.7%
COc1ccc(C2Nc3cc(Cl)ccc3NC3=C2C(=O)CC(C)(C)C3)cc1 (configuration not stated),52.5%,30.9%,41.2%,28.6%,40.3%,54.3%
O=C(NCCNC(=O)c1cccc([N+](=O)[O-])c1O)c1cccc([N+](=O)[O-])c1O,19.6%,6.8%,-2.85%,-9%,-3.2%,11.8%
N#C/C(=C/NC(=S)NCc1ccccc1)C(N)=O,-32.6%,-42.1%,-4.6%,0.25%,6.7%,-0.3%
Cc1cc2ccccc2n1S(=O)(=O)c1ccccc1,54%,45.4%,18.4%,35%,61%,66.3%
O=C(C(=Cc1ccc(F)cc1)C(=O)c1ccccc1)c1ccccc1,1.75%,6.2%,-12%,5.95%,3.35%,26.6%
BrCCCCCBr,12.4%,6.3%,1.5%,-48.5%,-5.45%,15.6%
CNCCCCCNC,-7%,-10.6%,-1.05%,-5.45%,-0.2%,19.2%
Cc1cc(N)ccc1N=Nc1cc(S(=O)(=O)O)c2cccc(S(=O)(=O)O)c2c1,-4.4%,22.1%,-2.65%,3.95%,8.85%,-4.55%

SMILES,growth inhibition [1],growth inhibition [2],growth inhibition [3],growth inhibition [4],growth inhibition [5],growth inhibition [6]
O=C(O)c1ccc(C(=O)O)nc1,-39.7%,-4.75%,0.95%,-14.4%,4.8%,-1.35%
COC(=O)c1cc(OC)nc(Cl)n1,3.9%,13.2%,1.45%,-37%,-11.9%,1.9%
O=C(/C(=C\c1ccccc1)c1ccccc1)c1ccccc1,25.1%,32.8%,26.4%,-75.2%,28.2%,21.4%
c1ccc(CCCCCCc2ccccc2)cc1,-33.9%,-22%,-8.5%,-6.55%,-14.6%,1.3%
CC(=O)N(C)c1ccc(NC(=S)NC(=O)c2cccc([N+](=O)[O-])c2)cc1,3.55%,21.6%,6.9%,-4.15%,27.5%,7.05%
Cc1c(F)cc(I)cc1[N+](=O)[O-],-3.7%,-9.1%,-11%,6.9%,1%,-16.6%
O=C(CC(C(=O)c1cccs1)c1cccs1)c1ccccc1Cl (configuration not stated),-10%,-27.6%,-12.6%,-11.3%,-3.8%,-8.15%
O=C(NCc1ccc(Cl)c(Cl)c1)Nc1ccccc1Cl,10.6%,24.4%,23.3%,-2.7%,24.8%,17.9%
O=C(O)C1CC1(c1ccccc1)c1ccccc1 (configuration not stated),18.6%,4.65%,-1.05%,-24.8%,-12.2%,15.8%
NC(=O)N=P(c1ccccc1)(c1ccccc1)c1ccccc1,-9.9%,12.6%,-6%,7.75%,3%,-12.9%
Cc1ccoc1,12.5%,-18.1%,6.45%,11.8%,26.8%,15.8%
COc1ccccc1NC(=O)Nc1ccc(Nc2ccccc2)cc1,92.7% (active),94.2% (active),92.2% (active),90.3% (active),92.2% (active),92.7% (active)
COCC(=O)c1ccc(C#N)cc1,4.35%,-20.2%,-7.25%,-39%,4.45%,2.2%
C=CCNC(=S)NNC(=O)c1c(C)nc2sccn12,-4.75%,-10.8%,-12.1%,0.25%,-14.2%,-5.9%
CN(C)C(=O)C1OC1(C)c1ccccc1 (configuration not stated),-7.75%,-5.25%,-3.35%,-20.9%,-1.3%,-7.95%
Nc1ccc(CC(=O)O)cc1S(=O)(=O)O,25.8%,-18.4%,4%,9.1%,4.25%,26.6%
O=C(c1ccccc1)C1C(C(=O)c2ccccc2)C(c2ccccc2)N(c2ccccc2)C1c1ccccc1 (configuration not stated),27.4%,17.8%,-27.1%,18.9%,-12.2%,-75.2%
COc1ccc(NC(=O)C(=O)C2NC(=S)NC2=O)c(OC)c1 (configuration not stated),34.4%,16.5%,11.6%,15.3%,3%,3.2%
COc1cc([N+](=O)[O-])ccc1NC(=O)Nc1nccs1,5.75%,29.9%,11.9%,-9.25%,22.4%,-37.3%
Cn1cnc([N+](=O)[O-])c1Sc1nc2ccccc2[nH]1,-16.4%,-10.3%,-12.2%,3.65%,-30.6%,-19.1%
Nc1ccn([C@H]2CO[C@@H](CO)O2)c(=O)n1,-53%,-46.4%,-18.7%,0.75%,-14.7%,-22.2%

# Reference: PubChem BioAssay (NCI)
